# Source: PubChem BioAssay (NCI)
# About 83,000 compounds went through this panel and 20% of them were active in at least one assay; those are over-represented in the sample as a whole.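 A percent growth of 40 corresponds to 60% growth inhibition; 0 means no net growth; -100 means all cells died. Active threshold: below 10.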 Values without a mark were called inactive. Activity calls are given as the source filed them.
# Tests used:
# Assay in all cases: NCI-60 one-dose screen, 48 h (100 = growth as untreated, 0 = no growth, -100 = all killed)
# Conditions in all cases: 10 µM
# [1] = tested on: HCT-15 colon
# [2] = tested on: HT29 colon
# [3] = tested on: SNB-75 CNS
# [4] = tested on: SNB-19 CNS
# [5] = tested on: U251 CNS
# [6] = tested on: PC-3 prostate
# [7] = tested on: SK-MEL-5 melanoma
# [8] = tested on: UACC-62 melanoma
# [9] = tested on: LOX IMVI melanoma
# [10] = tested on: SK-MEL-28 melanoma
# [11] = tested on: SK-MEL-2 melanoma
# [12] = tested on: EKVX NSCLC
# [13] = tested on: UO-31 renal
# [14] = tested on: TK-10 renal
# [15] = tested on: ACHN renal
# [16] = tested on: CAKI-1 renal
# [17] = tested on: A498 renal
# [18] = tested on: CCRF-CEM leukemia
# [19] = tested on: MOLT-4 leukemia
# [20] = tested on: SN12C renal
SMILES,growth [1],growth [2],growth [3],growth [4],growth [5],growth [6],growth [7],growth [8],growth [9],growth [10],growth [11],growth [12],growth [13],growth [14],growth [15],growth [16],growth [17],growth [18],growth [19],growth [20] [%]
COc1cc2c(cc1OC)CN(CCCCOc1cc(O)c3c(=O)cc(-c4ccccc4)oc3c1)CC2,21.4%,-6.93% (active),98.9%,78.3%,49.8%,63.1%,17.1%,40.4%,-66.1% (active),-8.78% (active),66.6%,76.6%,51%,117%,66.8%,56.9%,127%,32.2%,20.2%,–
CN1CCN(c2ccc(Nc3nc(N4CCN(S(=O)(=O)c5ccc(F)cc5)CC4)c4sccc4n3)cc2)CC1,-79.8% (active),-63.1% (active),-97.9% (active),-98.1% (active),-98.5% (active),-18.4% (active),-100% (active),-93.3% (active),-91.7% (active),-95.4% (active),-72.7% (active),-89.5% (active),-87.1% (active),-77.9% (active),-100% (active),-96.3% (active),-94.3% (active),-1.97% (active),–,–
CC(C)(C)c1ccc(NCc2cn(-c3ccc(C(=O)O)cc3)nc2-c2ccc(C#N)cc2)cc1,-54.6% (active),3.73% (active),59.1%,24.6%,22.8%,20.6%,7.94% (active),8.63% (active),23.5%,28.1%,53.1%,-36.7% (active),35.7%,86.3%,27%,34.4%,58.2%,–,8.13% (active),–
Cc1nn(-c2ccccc2)c2ncn(CC(=O)N/N=C/c3c[nH]c4ccccc34)c(=O)c12,89.2%,99.5%,78.5%,91.5%,83.8%,65.4%,85.5%,80.7%,84.4%,114%,86.3%,61.2%,–,107%,85.2%,71.9%,79.5%,85%,55.8%,89.7
S=c1nc(-c2ccccc2)cc(-c2cc3ccccc3nc2Cl)[nH]1,49.7%,67.6%,23.4%,81.2%,83.2%,60.1%,32.1%,43.8%,44.9%,65.2%,37.5%,70%,–,162%,77.7%,57.2%,–,43.5%,30.8%,88.3
O=C1Nc2ccc(Cl)cc2/C1=C/c1cccc(OCc2ccccc2)c1,22.3%,30.7%,73.9%,44.2%,3.61% (active),29.3%,22.4%,26.3%,1.77% (active),46.9%,28.4%,19.4%,–,77.2%,24.3%,34.6%,84.2%,-21.5% (active),-20.6% (active),36.1
COC1=C[C@@]23CCC(=O)N2CCc2cc4c(cc2[C@H]3[C@H]1OC(=O)C(C)(C)O)OCO4,97.5%,106%,74.1%,94.1%,104%,92.1%,99.3%,89.1%,96.6%,105%,104%,97.2%,87.5%,97.7%,103%,95.6%,108%,99.3%,86.7%,–
Cc1ccc(-c2ccc(SCC(=O)Nc3ccc(Cl)c(C(F)(F)F)c3)nn2)cc1,14.9%,-19.7% (active),-23.5% (active),23.2%,16.5%,28.7%,18.9%,15.5%,33.9%,57.6%,12.8%,36.7%,–,59.8%,43.4%,41.7%,80.3%,19.8%,8.91% (active),35.2
